Bioassay records (PubChem BioAssay)
GC-B act: GC-B (human) receptor activation. HEK293-GC-B cells, CNP EC30, cGMP TR-FRET; 0% at EC30 CNP, 100% saturating CNP. activation, % at 10 µM. 370,000 compounds, 0.11% hits;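 active = activation at 10 µM reaching about 35% in either raw or pattern-adjusted values, limit read from the data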
A3G deaminase: APOBEC3G (human) deaminase inhibition; inhibition, % at 20 µM; Q9HC16; AID 493012; recombinant A3G, ssDNA deamination FAM/TAMRA fluorescence; 330,000 compounds, 0.28% hits;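 active = inhibition of at least 40% at 20 µM, with no more than 30% in the related APOBEC3A deaminase screen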;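 note: plate controls were DMSO wells with A3G for no effect and wells lacking A3G enzyme for full effect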
Target sequence (Q9HC16 whole entry, looked up): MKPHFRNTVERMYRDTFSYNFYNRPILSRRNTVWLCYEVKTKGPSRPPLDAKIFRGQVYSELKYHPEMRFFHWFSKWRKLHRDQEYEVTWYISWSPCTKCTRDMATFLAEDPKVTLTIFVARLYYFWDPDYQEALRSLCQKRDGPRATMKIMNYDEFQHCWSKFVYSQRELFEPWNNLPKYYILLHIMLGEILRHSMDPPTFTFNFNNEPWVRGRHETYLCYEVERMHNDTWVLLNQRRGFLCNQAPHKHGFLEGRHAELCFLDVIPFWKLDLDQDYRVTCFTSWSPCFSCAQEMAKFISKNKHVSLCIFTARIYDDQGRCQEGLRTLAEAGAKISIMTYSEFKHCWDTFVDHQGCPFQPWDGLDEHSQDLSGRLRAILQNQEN
FAS-TE inh: blocks the thioesterase domain of human fatty acid synthase; recombinant FAS-TE, OMFH fluorogenic substrate, fluorescence endpoint; P49327; AID 602261; inhibition, % at 15 µM; 360,000 compounds, 0.67% hits;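 active = compounds whose normalised, plate-corrected inhibition of enzyme fluorescence in the single-dose primary screen is 50% or more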;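 note: 0% = DMSO with enzyme and 100% = substrate without enzyme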
GC-A act: GC-A (human) enzyme activation; P16066; HEK293 GC-A cells, cGMP TR-FRET, EC30 ANP; 0% at EC30 ANP, 100% saturating ANP; activation, % at 10 µM; 370,000 compounds, 0.14% hits; in the data active = activation above about 40%
APOBEC3A inh: human APOBEC3A DNA deaminase inhibition | P31941 | recombinant A3A, FAM/TAMRA ssDNA deamination fluorescence | inhibition, % at 20 µM | 330,000 compounds, 0.41% hits;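 active = at least 40% inhibition at 20 µM here, with at most 30% in a related deaminase screen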;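 note: plate controls were A3A with DMSO for no effect and wells lacking A3A enzyme for full effect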
Target sequence (P31941 whole entry, looked up): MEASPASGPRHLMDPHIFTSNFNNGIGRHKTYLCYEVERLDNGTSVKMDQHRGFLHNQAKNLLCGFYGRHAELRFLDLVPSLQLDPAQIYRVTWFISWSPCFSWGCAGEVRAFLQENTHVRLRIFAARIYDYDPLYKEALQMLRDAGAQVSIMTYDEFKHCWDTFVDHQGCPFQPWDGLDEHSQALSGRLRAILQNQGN
FAS-TE inh conf: FAS thioesterase (human) inhibition, confirmation; shares compounds with FAS-TE inh; recombinant FAS-TE, OMFH fluorogenic substrate, fluorescence; inhibition, % at 15 µM; 2,300 compounds, 45% hits; AID 624325;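 active = compounds inhibiting the enzyme by at least 50% at 15 µM in any one of the replicates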;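 note: 0% = enzyme with DMSO only and 100% = wells lacking enzyme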
Numbers without * were called inactive; / = no result shown. Only some compounds are listed: those with a hit (about 1.4% of all), similar ones and a draw of the others.

SMILES	GC-B act	A3G deaminase	FAS-TE inh	GC-A act	APOBEC3A inh	FAS-TE inh conf
CCOC(=O)c1ccccc1NC(=O)COC(=O)c1cc([N+](=O)[O-])ccc1N1CCOCC1	-5	-7	53*	8	-1	19
COc1ccc(S(=O)(=O)N2CCCCC2)cc1NC(=O)c1ccc2ccccc2n1	9	0	53*	6	1	7
O=C(Cn1cc([N+](=O)[O-])ccc1=O)N1CCc2ccccc2C1	3	1	67*	2	5	69*
CCOC1=C2CN(S(=O)(=O)c3ccc(C)cc3)[C@H](c3cccc4ccccc34)C[C@H]2[C@H]2C(=O)N(c3ccccc3)C(=O)[C@H]2C1	-4	/	77*	1	/	24
CC(C)OC(=O)c1ccc2ccc(-c3ccccc3)nc2c1	-8	/	35	-4	/	/
CC(=O)Nc1ccc(NC(=O)COC(=O)c2cc([N+](=O)[O-])ccc2N2CCOCC2)cc1	5	-7	18	2	0	/
CCOC(=O)CCCCCC(=O)Nc1ccc2c(c1)C(=O)N([C@H](C)CO)C[C@@H](C)[C@@H](CN(C)S(=O)(=O)c1ccc(C)cc1)OCCCC[C@H](C)O2	4	/	/	0	/	/
COc1ccc(S(=O)(=O)N(C)C[C@@H]2OCCCC[C@H](C)Oc3ccc(NC(=O)Nc4ccc(C(F)(F)F)cc4)cc3C(=O)N([C@H](C)CO)C[C@H]2C)cc1	7	/	85*	1	/	16
COc1ccc(NC(=O)CN(c2ccc([N+](=O)[O-])cc2)S(=O)(=O)c2ccccc2)cc1	-7	-5	64*	-2	-1	74*
CN(CC(=O)Nc1ccc(S(=O)(=O)N(C)C)cc1)Cc1ccc(C(F)(F)F)cc1	-1	-4	53*	-6	1	40
O=[N+]([O-])c1ccccc1SNc1ccccc1	-2	/	30	-3	/	/
COCCCNC(=O)C[C@H]1C[C@@]2(C(=O)OC)C(=C[C@H](C3CCCC3)O[C@@H]2C)N(Cc2ccccc2)C1=O	-6	/	/	-5	/	/
CCCCC[C@@H]1[C@H]2[C@H]3C(=O)N(c4ccccc4)C(=O)[C@H]3CC(=O)[C@H]2[C@H](c2ccccc2)N1S(=O)(=O)c1ccc(C)cc1	1	/	59*	5	/	20
NC(=O)c1c(NC(=O)C2COc3ccccc3O2)sc2c1CCN(Cc1ccccc1)C2 (stereo not drawn)	7	-3	-18	-2	-5	/
CCN1Cc2c(/C=C/c3ccccc3)nc3ccc(OC)cc3c2N(c2cccc(Cl)c2)C1	-13	-10	77*	-16	-2	85*
CCOc1ccc(CCNC(=O)COC(=O)c2cc([N+](=O)[O-])ccc2N2CCOCC2)cc1OCC	-1	-7	53*	3	7	57*
CCN1C(=O)[C@H]2[C@@H](c3ccc(-c4ccccc4)c(OC)c3)N[C@@](Cc3ccccc3)(C(=O)OC)[C@H]2C1=O	0	-5	69*	-3	6	36
Cc1ccc(NC(=S)NC(CO)C(O)c2ccc([N+](=O)[O-])cc2)cc1 (stereo not drawn)	0	2	18	-5	-1	/
Cc1ccc(N2C(=O)C3C4CC(=O)C(c5ccccc54)C3C2=O)cc1 (stereo not drawn)	5	-3	0	1	1	/
COC(=O)[C@H](C(C)C)N(CCc1cn(CC2CCCCC2)nn1)S(=O)(=O)c1ccccc1Br	6	/	/	0	/	/
CC(NC(=O)c1ccc([N+](=O)[O-])cc1[N+](=O)[O-])c1ccc(-c2ccccc2)cc1 (stereo not drawn)	-6	-5	55*	-3	0	42
O=[N+]([O-])c1cccc(-c2nnc(C34CC5CC(CC(C5)C3)C4)o2)c1	-5	4	33	3	2	/
COc1ccc(/C=C2\CCn3c2nc2cc(C(=O)O)ccc2c3=O)cc1	0	2	-4	2	3	/
O=[N+]([O-])c1cc(-c2nnc(C34CC5CC(CC(C5)C3)C4)o2)cc([N+](=O)[O-])c1	1	5	53*	0	3	12
O=C(Cn1c(-c2cncs2)nc2ccccc21)NC1CCCCC1	3	/	/	-1	/	/
SMILES	GC-B act	A3G deaminase	FAS-TE inh	GC-A act	APOBEC3A inh	FAS-TE inh conf
c1ccc(C2=NC(c3ccccc3)N=C(c3ccccc3)N2)cc1	-7	-7	2	-7	-3	/
CSCCC(NC(=O)c1cccc(S(=O)(=O)N2CCN(C(C)=O)CC2)c1)c1nc2ccccc2[nH]1 (stereo not drawn)	-1	/	-2	2	/	/
S=C(NCCCCN(Cc1ccc(Cl)cc1)c1ccc(Br)cn1)NCCCc1cnc[nH]1	-4	/	-116	-6	/	/
COc1ccc(C(=O)NC(C)CCc2ccccc2)cc1[N+](=O)[O-] (stereo not drawn)	1	-8	51*	2	-1	52*
COc1ccc(C2=NN(C(=O)c3ccccc3)C(c3cccc([N+](=O)[O-])c3)C2)cc1 (stereo not drawn)	-3	-3	75*	-2	1	13
COc1ccc2[nH]c3c(c2c1)CCN[C@]31C(=O)N(C)c2ccc(Br)cc21	0	/	/	-2	/	/
CCCCc1c(-c2ccccc2OC)ncn1Cc1ccccc1F	-13	/	/	-6	/	/
Cc1cc2cc(CN(Cc3cccs3)C(c3nnnn3C(C)(C)C)C(C)C)c3nnnn3c2cc1C (stereo not drawn)	-1	/	52*	-3	/	6
C=CCn1c(O)c(N=NC(=S)Nc2ccccc2C)c2cc(S(=O)(=O)N3CCOCC3)ccc21	-3	-5	64*	1	-4	19
O=C(N[C@@H](Cc1ccccc1)c1nc2ccccc2[nH]1)c1cc([N+](=O)[O-])ccc1Cl	-4	-1	41	-3	6	/
Cn1c(SCC(=O)Nc2ccc3[nH]c(=O)[nH]c3c2)nnc1-c1ccccc1	0	-3	-6	1	2	/
COc1ccc2[nH]c(=O)c(CN(Cc3cccs3)C(=S)Nc3cccc(C)c3)cc2c1	-1	-3	72*	9	2	7
CC(C)(C)c1ccc(OCCSc2nc3ccccc3n2CC(=O)O)cc1	-7	-4	78*	-4	-2	87*
O=C(COC(=O)CCc1ccccc1)Nc1cc([N+](=O)[O-])ccc1F	/	-4	73*	/	0	67*
[C-]#[N+][C@]12C(=O)[C@H](C=C(Cl)[C@@]1(C)C=C)C(C)(C)[C@H]1C(=O)N(C)c3cccc2c31	11	/	/	-3	/	/
CCC(CO)Nc1cccc2c1S(=O)(=O)N(Cc1cn(Cc3ccc(F)cc3)nn1)Cc1ccccc1O2 (stereo not drawn)	6	/	/	2	/	/
O=C(COC(=O)CC1CC2CCC1C2)Nc1cc([N+](=O)[O-])ccc1F (stereo not drawn)	-3	-7	80*	2	3	87*
Cc1cc(C)c(C(=O)COC(=O)c2cc([N+](=O)[O-])ccc2N2CCOCC2)cc1C	-4	-13	57*	-5	-4	33
Cc1nnc(Sc2cc(NCCO)c([N+](=O)[O-])c3nonc23)s1	-1	/	65*	6	/	64*
